Results filed as inconclusive are left out. Where a call stands in place of a potency, no number is given. Values without a mark were called inactive. Calls of active or inactive are those of the source. Unless noted, calls follow the shape of the dose curve; as a rule, active = well fitted curve in the direction sought with a large enough effect in the repeat runs; inconclusive = weak or mixed curves; inactive = no such curve, though single readings can be large; an effect the other way counts as inactive or inconclusive.
What was measured:
[1] = biological target: Luciferin 4-monooxygenase (Photinus pyralis) (UniProt P08659); test: qHTS assay to identify small molecule inhibitors of firefly luciferase (AID 1224835); also: nearly all actives have a fitted effect of over 25% in size; also: potency is read from the fitted curve at half-maximal effect
Luciferin 4-monooxygenase (Photinus pyralis), sequence (P08659 whole entry, looked up): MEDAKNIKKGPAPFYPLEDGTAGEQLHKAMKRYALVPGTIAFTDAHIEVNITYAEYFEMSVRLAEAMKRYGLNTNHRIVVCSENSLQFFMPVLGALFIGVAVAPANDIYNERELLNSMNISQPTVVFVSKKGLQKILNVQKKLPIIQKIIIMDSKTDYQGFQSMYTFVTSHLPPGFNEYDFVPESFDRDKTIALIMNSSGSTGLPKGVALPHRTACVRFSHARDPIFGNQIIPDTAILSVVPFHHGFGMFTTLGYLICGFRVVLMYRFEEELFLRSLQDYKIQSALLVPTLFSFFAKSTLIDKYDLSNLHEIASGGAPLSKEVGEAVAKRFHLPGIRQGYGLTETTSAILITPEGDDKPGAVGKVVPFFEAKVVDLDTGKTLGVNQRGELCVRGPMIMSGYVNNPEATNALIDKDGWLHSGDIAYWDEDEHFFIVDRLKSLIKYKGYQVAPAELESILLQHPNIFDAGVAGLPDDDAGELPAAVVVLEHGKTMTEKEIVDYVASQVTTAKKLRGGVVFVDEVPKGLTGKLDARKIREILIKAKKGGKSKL
Method in brief: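 Quantitative HTS format; KM concentrations of both substrates. Purified P. pyralis FLuc activity quantified from luminescence images.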

[2] = qHTS assay to identify small molecule agonists of the constitutive androstane receptor (CAR) signaling pathway - cell viability counter screen (AID 1224836); also: nearly all actives have a fitted effect of over 45% in size; also: potency is read from the fitted curve at half-maximal effect
Method in brief: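 Cell viability multiplexed with the CAR agonist screen: CellTiter-Fluor fluorescence after 23 hr at 37 C. HepG2-CYP2B6-hCAR cells got compounds at 15 concentrations with PK11195 at 0.75 uM final.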

[3] = qHTS assay to identify small molecule antagonists of the constitutive androstane receptor (CAR) signaling pathway - cell viability counter screen (AID 1224837); also: nearly all actives have a fitted effect of over 45% in size; also: potency is read from the fitted curve at half-maximal effect
Method in brief: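 Fluorescence from CellTiter-Fluor served as the viability signal. Human hepatoma HepG2 cells stably bearing hCAR and CYP2B6-2.2kb received compound plus CITCO (50 nM final) for 23 hr.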

[4] = biological target: Nuclear receptor subfamily 1 group I member 3 (Homo sapiens) (UniProt Q14994); test: qHTS assay to identify small molecule antagonists of the constitutive androstane receptor (CAR) signaling pathway (AID 1224838);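 also: HepG2 cells stably expressing hCAR with CYP2B6 luciferase reporter stimulated by CITCO; nearly all actives have a fitted effect of over 40% in size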; also: potency is read from the fitted curve at half-maximal effect
Nuclear receptor subfamily 1 group I member 3 (Homo sapiens), sequence (Q14994 whole entry, looked up): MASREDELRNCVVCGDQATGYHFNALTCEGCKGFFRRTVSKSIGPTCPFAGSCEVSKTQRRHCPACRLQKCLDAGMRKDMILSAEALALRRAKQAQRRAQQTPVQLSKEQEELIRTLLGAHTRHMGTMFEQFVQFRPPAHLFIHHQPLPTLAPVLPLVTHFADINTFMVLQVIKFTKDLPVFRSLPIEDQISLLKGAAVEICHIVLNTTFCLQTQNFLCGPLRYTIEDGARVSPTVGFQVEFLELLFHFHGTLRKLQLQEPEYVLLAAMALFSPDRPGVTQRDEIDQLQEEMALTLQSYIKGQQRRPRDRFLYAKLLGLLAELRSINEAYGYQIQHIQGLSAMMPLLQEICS
Method in brief: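 Quantitative HTS in double-stable HepG2-CYP2B6-hCAR cells. After 4 h plating, cells get compound (15 concentrations) and CITCO at 50 nM final, incubate 24 h at 37 C, then ONE-Glo luminescence is read.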

[5] = qHTS assay to identify small molecule antagonists of the estrogen related receptor signaling pathway with the pleiotropic PPARgamma coactivator (PGC) from Tox21 10K library - cell viability counter screen (AID 1224840; active = well fitted cell-killing curve with a large enough effect in the repeat runs, not every such curve was filed as active; also: nearly all actives have a fitted effect of over 40% in size; also: potency is read from the fitted curve at half-maximal effect)
Method in brief: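 Compounds in DMSO, alongside positive and negative controls, were pinned onto PGC/ERR cells (2,000 per well). Exposure lasted 17.5 hours at 37 C, followed by a 30-minute CellTiter-Fluor incubation and fluorescence reading.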

[6] = qHTS assay to identify small molecule agonists of the estrogen related receptor signaling pathway with the pleiotropic PPARgamma coactivator (PGC) from Tox21 10K library (AID 1224842); also: nearly all actives have a fitted effect of over 15% in size
Method in brief: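 PGC/ERR reporter cells (NTP line) were seeded 2,000 per well, rested 6 h at 37 C/5% CO2, then pin-dosed with compounds in DMSO for 18 h at 37 C; luciferase read by One-Glo luminescence after 30 min at room temperature.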

[7] = qHTS assay to identify small molecule antagonists of the estrogen related receptor signaling pathway with the pleiotropic PPARgamma coactivator (PGC) from Tox21 10K library (AID 1224841; call rule not given here; also: actives are mostly falling curves and most rising ones were filed inactive; nearly all actives have a fitted effect of over 50% in size; also: potency is read from the fitted curve at half-maximal effect)
Method in brief: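 Compound exposure ran 18 hours at 37 C in PGC/ERR cells (2,000/well) that had first rested 6 hours in a 37 C/5% CO2 incubator. Luciferase activity was then detected with One-Glo after a 30-minute room-temperature step.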

[8] = biological target: Nuclear receptor subfamily 1 group I member 3 (Homo sapiens) (UniProt Q14994); test: qHTS assay to identify small molecule agonists of the constitutive androstane receptor (CAR) signaling pathway (AID 1224839); also: nearly all actives have a fitted effect of over 15% in size; also: potency is read from the fitted curve at half-maximal effect
Method in brief: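 Luminescent ONE-Glo read-out after 24 hr, 37 C exposure of double-stable HepG2-CYP2B6-hCAR reporter cells to a 15-point compound series, in the presence of 0.75 uM PK11195 (final).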

Row | Compound | Potency [1] | Potency [2] | Potency [3] | Potency [4] | Potency [5] | Potency [6] | Potency [7] | Potency [8]
1 | CCCCCC[C@@H](O)C/C=C\CCCCCCCC(=O)O | inactive | inactive | inactive | inactive | inactive | inactive |  | 
2 | CCCCCCCC/C=C\CCCCCCCCO | inactive | inactive | inactive |  | inactive | inactive | inactive | 
3 | CCOC(=O)c1ccc(C#Cc2ccc3c(c2)C(C)(C)CCS3)nc1 | inactive | inactive | inactive |  | inactive |  |  | 
4 | Cc1cccc(O)c1N | inactive |  |  |  | inactive | inactive |  | inactive
5 | CN1CC(=O)N2[C@H](c3ccc4c(c3)OCO4)c3[nH]c4ccccc4c3C[C@@H]2C1=O | inactive | inactive | inactive | inactive | inactive |  |  | 
6 | COc1ccccc1N1CCN(CC(O)COc2cccc3ccccc23)CC1 (stereo not given) | inactive | inactive |  | inactive | inactive |  |  | inactive
7 | OC(CCN1CCCC1)(c1ccccc1)C1CCCCC1 (stereo not given) | inactive | inactive | inactive |  | inactive |  |  | 
8 | CC(=O)[C@H]1[C@H](C#N)C[C@H]2[C@@H]3CC=C4C[C@@H](O)CC[C@]4(C)[C@H]3CC[C@@]21C | inactive | inactive | inactive |  | inactive | inactive |  | 
9 | CCOC(=O)[C@H](CCc1ccccc1)N[C@@H](C)C(=O)N(CC(=O)O)C1Cc2ccccc2C1 | inactive | inactive | inactive |  | inactive |  |  | 
10 | CC[C@]1(O)C[C@H]2CN(CCc3c([nH]c4ccccc34)[C@@](C(=O)OC)(c3cc4c(cc3OC)N(C=O)[C@H]3[C@@](O)(C(=O)OC)[C@H](OC(C)=O)[C@]5(CC)C=CCN6CC[C@]43[C@@H]65)C2)C1 | inactive |  |  | 0.211 µM (active) |  |  |  | inactive
11 | CCC1NC(=O)c2cc(S(N)(=O)=O)c(Cl)cc2N1 (stereo not given) | inactive | inactive | inactive | inactive | inactive |  |  | 
12 | Oc1ccc(Cl)c2cccnc12 | inactive |  |  |  | inactive | inactive | 4.73 µM (active) | 
13 | COc1ccccc1N1CCN(CCCCNC(=O)c2ccc(-c3ccc(C(C)=O)cc3)cc2)CC1 | inactive | inactive | inactive |  | inactive |  |  | 
14 | CCOC(=O)c1ccccc1C(=C1C=C(Br)C(=O)C(Br)=C1)c1cc(Br)c(O)c(Br)c1 | 66.8 µM (active) | inactive | inactive |  |  | inactive | 51.3 µM (active) | 
15 | CCC(C)COC(C)=O (stereo not given) | inactive | inactive | inactive |  | inactive | inactive | inactive | 
16 | O=Cc1c2ccccc2c(Cl)c2ccccc12 | inactive | inactive | inactive |  |  | inactive | 13.3 µM (active) | 
17 | O=[N+]([O-])c1ccc(Nc2ccc(Nc3ccccc3)c(S(=O)(=O)O)c2)c([N+](=O)[O-])c1 | inactive |  | inactive | inactive | inactive |  |  | inactive
18 | O=C1c2ccccc2C(=O)C1(O)O | inactive |  |  |  | inactive | inactive | inactive | inactive

Row | Compound | Potency [1] | Potency [2] | Potency [3] | Potency [4] | Potency [5] | Potency [6] | Potency [7] | Potency [8]
19 | O=C(O)C[C@H](NC(=O)OCc1ccccc1)C(=O)O | inactive | inactive | inactive | inactive | inactive |  |  | 
20 | CCC1(CO)COCOC1 | inactive | inactive | inactive |  | inactive | inactive | inactive | 
21 | OC[C@H]1O[C@@H](n2cnc3c(=S)nc[nH]c32)[C@H](O)[C@@H]1O | inactive |  |  | 1.88 µM (active) | inactive | inactive | inactive | inactive
22 | O=c1cc(-c2ccccc2)oc2cc(O)cc(O)c12 | 2.52 µM (active) |  |  | inactive |  |  |  | 30.6 µM (active)
23 | CC(CC1c2ccccc2CCc2ccccc21)CN(C)C (stereo not given) | inactive |  | 29.8 µM (active) |  | inactive |  |  | 
24 | NNC(=O)CP(=O)(c1ccccc1)c1ccccc1 | inactive | inactive | inactive |  | inactive |  |  | 
25 | Nc1nc2ccc([N+](=O)[O-])cc2s1 |  |  |  | inactive |  |  |  | 
26 | Cc1cscn1 | inactive | inactive | inactive |  | inactive |  |  | 
27 | CCOc1ccc(Cc2nccc3cc(OCC)c(OCC)cc23)cc1OCC | inactive | inactive |  | inactive | inactive |  |  | inactive
28 | NC1[C@H]2CN(c3nc4c(cc3F)c(=O)c(C(=O)O)cn4-c3ccc(F)cc3F)C[C@@H]12 (stereo not given in full) | inactive | inactive |  | inactive | inactive |  |  | 
29 | COc1cc(N)c(Cl)cc1C(=O)NC1CCN(CCCOc2ccc(F)cc2)CC1OC (stereo not given) | inactive | inactive | inactive |  |  | inactive |  | 
30 | O=c1c(O)c(-c2ccc(O)cc2)oc2cc(O)cc(O)c12 |  | inactive | inactive | inactive | inactive | inactive | inactive | 36.8 µM (active)
31 | O=C=Nc1cccc(C(F)(F)F)c1 | inactive | inactive | inactive |  | inactive | inactive |  | 
32 | CC(=O)c1ccc([N+](=O)[O-])cc1 | inactive | inactive | inactive |  | inactive | inactive | inactive | 
33 | CN(C(=O)CN(CCO)CC(=O)N(C)C(C)(C)Cc1ccccc1)C(C)(C)Cc1ccccc1 | inactive | inactive | inactive | inactive | inactive | inactive |  | 
34 | C[C@H]1C[C@H](O)c2ccsc2S1(=O)=O | inactive | inactive | inactive | inactive | inactive | inactive | inactive | 
35 | O=C(OC(=O)c1ccccc1)c1ccccc1 | inactive | inactive | inactive |  | inactive |  |  | 
36 | CC(=O)Nc1cc(S(=O)(=O)O)cc2cc(S(=O)(=O)O)c(N=Nc3ccccc3)c(O)c12 |  | 30.6 µM (active) | 27.3 µM (active) | inactive | 27.3 µM (active) | inactive |  | 

Source: PubChem BioAssay (Tox21)
